Source: PubChem BioAssay (several laboratories)
Only some compounds are listed: those with a hit (about 5.4% of all), similar ones and a draw of the others.
HSF1 inhib: HSF1 inhibition | NIH3T3-HGL HSE-luciferase, MG132-induced, luminescence 8 h; hits give low values | activity change, negative = inhibition, % at 7.5 µM (by protocol) | 300,000 compounds, 0.77% hits | AID 2098;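 active means more than half of replicate wells show activity change below -50%, luminescence cut by over half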;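 further: luciferase reports HSF-1 transcriptional activity via heat shock element; 0% = median of DMSO wells and -100% = zero luminescence signal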
FXN GAA850 act: increases GAA850 frataxin promoter reporter activity. HEK293 lucGAA850 FXN promoter luciferase reporter, 24 h; percent of 10 µM SAHA response. activation, % at 6 µM. 360,000 compounds, 0.56% hits. AID 540364;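 active means activation above the average of all compounds screened plus 3 SD, cutoff fixed separately per campaign, cut at about 7.5% in these data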;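 further: 0% = DMSO wells and 100% = 10 µM SAHA wells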
HSF1 activator: increases HSF-1 driven luciferase reporter signal | AID 504408 | activation, % at 9 µM | 300,000 compounds, 1.7% hits | NIH3T3-HGL HSF-1 luciferase reporter, MG132, 8 h; 100% = twice DMSO control signal;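 active means mean replicate activation of at least 50% with a set share of replicates each reaching 50%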;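 further: 0% = median of the neutral control wells and 100% = twice that signal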
AHR activator: activates the human aryl hydrocarbon receptor. AHR-responsive luciferase reporter cells, luminescence. activation, % at 5 µM. 320,000 compounds, 2.5% hits; in the data active means activation above about 47%;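 further: 0% = vehicle wells and 100% = reference agonist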
Target sequence (P35869 whole entry, looked up): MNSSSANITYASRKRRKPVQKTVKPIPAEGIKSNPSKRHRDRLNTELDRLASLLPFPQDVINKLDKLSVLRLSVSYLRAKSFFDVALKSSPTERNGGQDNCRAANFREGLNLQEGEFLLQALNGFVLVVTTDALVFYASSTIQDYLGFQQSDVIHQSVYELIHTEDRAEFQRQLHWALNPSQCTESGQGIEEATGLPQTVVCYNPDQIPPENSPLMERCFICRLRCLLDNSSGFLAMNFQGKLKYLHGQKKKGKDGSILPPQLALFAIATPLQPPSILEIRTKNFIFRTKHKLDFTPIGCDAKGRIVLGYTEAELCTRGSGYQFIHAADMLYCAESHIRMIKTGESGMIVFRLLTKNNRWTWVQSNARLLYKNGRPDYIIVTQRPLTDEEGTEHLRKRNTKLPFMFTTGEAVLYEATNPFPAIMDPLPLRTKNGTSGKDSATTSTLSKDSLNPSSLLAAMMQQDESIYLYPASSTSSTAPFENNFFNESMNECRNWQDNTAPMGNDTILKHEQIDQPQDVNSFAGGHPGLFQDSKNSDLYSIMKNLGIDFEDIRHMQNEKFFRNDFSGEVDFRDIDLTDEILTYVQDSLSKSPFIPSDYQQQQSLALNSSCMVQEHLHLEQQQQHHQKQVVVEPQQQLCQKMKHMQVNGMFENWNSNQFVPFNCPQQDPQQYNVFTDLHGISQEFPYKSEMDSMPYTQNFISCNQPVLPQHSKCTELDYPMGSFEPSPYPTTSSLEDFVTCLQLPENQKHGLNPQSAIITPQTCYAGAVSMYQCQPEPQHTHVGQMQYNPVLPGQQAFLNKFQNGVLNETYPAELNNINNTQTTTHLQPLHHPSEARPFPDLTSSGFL
NR0B1 inh: inhibits human nuclear receptor DAX1. 340,000 compounds, 0.99% hits. P51843. inhibition, % at 6.75 µM. HEK293 Gal4-DAX1 luciferase reporter, luminescence. AID 504766;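 active means inhibition above the mean over all tested compounds plus 3 SD, cut at about 4.2% in these data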;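 further: 0% = DAX1-transfected cells with DMSO and 100% = empty-vector control cells with DMSO; inhibition shows as a rise in luminescence from relieved DAX1 repression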
Numbers without * were called inactive; . = no result shown.

SMILES | HSF1 inhib | FXN GAA850 act | HSF1 activator | AHR activator | NR0B1 inh
CC(=O)C1=C(O)C(=O)N(CCc2c[nH]c3ccccc23)C1c1ccc(O)cc1 (centres undefined) | -8 | 0 | -3 | 15 | 4.4*
Cc1ccc(-n2nnnc2SCC(N)=O)c(C)c1 | -18 | -2 | 11 | -1 | 0
CC1CCN(CCCNC(=O)C2CCC(CNS(=O)(=O)c3ccccc3)CC2)CC1 (centres undefined) | 0 | 0 | 0 | 0 | 1
Cc1ccc(Cl)cc1Nc1nc(-c2sc(NC(=O)c3ccccc3)nc2C)cs1 | 9 | . | 10 | 36 | .
COc1ccc(C(=O)Nn2c(SCC(=O)c3ccc(Cl)cc3)nc3ccccc3c2=O)cc1 | -71* | -5 | -75 | 2 | -3
CN1C(=O)[C@H]2[C@@H](c3ccc(C(F)(F)F)cc3)N[C@]3(CCCN(Cc4ccco4)C3=O)[C@H]2C1=O | . | 0 | . | . | 0
Cc1cc(N2CCC(C)CC2)n2nc(C)c(-c3ccccc3)c2n1 | 4 | -2 | 34 | 1 | -1
Cc1cccc(S(=O)(=O)NCCC(=O)OC(C)C(=O)NC(=O)NC2CCCCC2)c1 (centres undefined) | 21 | -1 | 53* | 2 | -1
CCCCNC(=O)c1ccc2c(c1)C(=O)N(Cc1ccncc1)C2=O | -7 | -1 | 2 | . | 1
O=C(NCc1cccnc1)c1ccc2c(c1)N(Cc1ccccc1)CCS2 | 13 | 2 | 3 | 14 | 6.0*
O=C(O)C(=O)/C(=C\c1cccc(Cl)c1)c1ccc2ccccc2n1 | 17 | 6 | 60* | 32 | 2
COC(=O)c1c(C)[nH]c(C(=O)/C=C/c2ccccc2)c1C | 27 | 3 | 59* | 1 | 1
O=C(O)CC(NC(=O)Cc1ccc([N+](=O)[O-])cc1)c1ccc2c(c1)OCO2 (centres undefined) | 8 | 1 | 16 | 2 | 4.4*
Cc1ccc(C(=O)Nc2ccc(Cl)cc2C(F)(F)F)c(Cl)c1 | 11 | 4 | 6 | -2 | 1
Oc1ccc(N2CCN(Cc3c(-c4ccccc4)nc4ccccn34)CC2)cc1 | 13 | 0 | 35 | 5 | -1
Cn1c(C(=O)NN)cc2cc(OCc3ccccc3)ccc21 | -84* | 0 | -86 | 6 | .
CCOc1ccc(S(=O)(=O)NCCC(=O)NCc2ccc(OC)c(OC)c2)cc1 | . | 0 | . | 1 | -1
Cc1ccc(C(=O)CN2C(=O)c3ccccc3S2(=O)=O)cc1 | -75* | -11 | -76 | -10 | -6
CCOC(=O)c1[nH]c2ccccc2c1NC(=S)Nc1cc(C)ccc1C | 4 | 2 | 17 | 60* | 2
COc1cc(OC)cc(-c2c(-c3cccs3)c3cc(-c4ccc5cc[nH]c5c4)ccc3n2C)c1 | . | 1 | . | 12 | 1
O=C(NCc1ccco1)c1ccc2c(c1)N(Cc1ccccc1)C(=O)CS2=O (centres undefined) | 3 | 0 | 3 | 0 | -1
COc1ccccc1-n1cc(-c2ccc(Br)cc2)[nH]c1=S | 8 | 0 | 18 | 78* | -2
O=C(Nc1ccccc1)N1CCCN(c2ccc(C(F)(F)F)cc2[N+](=O)[O-])CC1 | 39 | 0 | 54* | 13 | -1
Cc1ccc(N=Nc2c(C)[nH]n(-c3ccccc3)c2=O)cc1Br | -2 | 1 | 6 | 22 | 0
Cc1cnn(-c2cc(N/N=C/c3cccc(F)c3)ncn2)c1 | 17 | 3 | 56* | 13 | -2
SMILES | HSF1 inhib | FXN GAA850 act | HSF1 activator | AHR activator | NR0B1 inh
CC(=O)Nc1ccc(C(=O)Nc2ccc3c(c2)OCO3)cc1 | 6 | 1 | 11 | 11 | 2
Cc1ccc(C(=O)CSc2nnnn2C(C)C)c(C)c1 | 28 | -6 | 54* | 5 | -2
O=C(/C=C/Nc1ccc(F)c(F)c1)c1cccs1 | 27 | 4 | 33 | 41 | 4
Cc1ccc(C2(C)NC(=O)N(CC(=O)NC(=O)NC(C)(C)C)C2=O)cc1 (centres undefined) | 3 | 0 | 4 | -1 | -1
CCCCCC(=O)Nc1ccc(S(=O)(=O)Nc2cc(OC)nc(OC)n2)cc1 | -4 | -2 | -3 | . | -1
CCn1c2ccccc2c2cc(NC(=O)CCCN3C(=O)CCC3=O)ccc21 | -5 | 0 | -3 | 67* | 0
O=C(Nc1nnc(-c2ccccc2Cl)s1)C1CCN(S(=O)(=O)c2ccc(Cl)cc2)CC1 | 13 | 2 | 56* | 0 | -1
CCOC(=O)C(=O)N(C)c1c(CC)nc2c(OCc3ccccc3)cccn12 | . | 1 | . | . | .
COc1cc(C(=O)NNC(=O)CCOc2ccccc2)cc(OC)c1OC | 6 | -1 | 6 | -1 | 0
CCS(=O)(=O)Nc1ccc2[nH]c(=O)[nH]c2c1 | 28 | 0 | 78* | 2 | 0
COc1cc(/C=N/NC(=O)Cc2cccs2)c([N+](=O)[O-])cc1OC | 3 | 1 | -3 | 49* | -1
COc1ccc(CN(C)C(=O)Cc2ccc(S(=O)(=O)N3CCOCC3)s2)cc1OC | . | 3 | . | 0 | 0
Cc1ccc(Oc2ccc(OCC(=O)NC3CCS(=O)(=O)C3)cc2)cc1 (centres undefined) | 37 | -1 | 53* | 3 | -2
O=C(Cn1c(=O)n(Cc2ccco2)c(=O)c2ccccc21)Nc1cccc(Cl)c1 | 3 | 4 | -4 | 2 | 1
COCc1cccc(C(=O)NC(c2ccccc2)c2ccccc2)c1 | -2 | -2 | -10 | 3 | 1
COc1cccc2sc(Nc3nnc(-c4ccc(F)cc4)o3)nc12 | 4 | 0 | 6 | 66* | 0
CCN(CCCNC(=O)CNC(=O)c1nn(-c2ccc(OC)cc2OC)c(=O)c2ccccc12)c1cccc(C)c1 | 59 | -1 | 61* | 1 | -1
Cc1c(N=C2NN=C(c3c[nH]c4ccccc34)CS2)c(=O)n(-c2ccccc2)n1C | 15 | 2 | 32 | 56* | -1
COc1cc(OC)nc(Oc2ccccc2C(=O)Oc2ccc(Cl)cc2)n1 | -86* | -1 | -90 | 2 | 1
CCCCC(=O)Nc1nc(C)c(-c2csc(Nc3cc(Cl)ccc3OC)n2)s1 | -3 | 1 | 10 | 70* | 0
CN(C)/C=C1/C(=O)N(c2ccc([N+](=O)[O-])cc2)N=C1c1ccccc1 | 35 | . | 56* | 12 | .
COc1cccc(CCNC(=O)C2CCC(=O)N(C3CC3)C2)c1OC (centres undefined) | 21 | 0 | 59* | . | 1
S=C(NN=C(C1CC1)C1CC1)Nc1ccccc1 | -10 | 1 | -6 | 1 | 6.8*
COc1ccc(Cl)cc1-c1nc(SCC(=O)NC(C)C)n[nH]1 | -5 | -1 | -2 | 20 | -1
CC(=O)OC[C@@H]1CN(Cc2cccc(C(F)(F)F)c2)C[C@H](n2cnc3c(NCc4ccco4)ncnc32)O1 | . | -3 | . | . | .
C=CS(=O)(=O)N(Cc1ccccc1Br)[C@H](CO)CC(C)C | . | -3 | . | . | -2
O=C(CN1CCN(Cc2ccccc2Cl)CC1)N=Nc1c(O)[nH]c2ccccc12 | 12 | 3 | 52* | 4 | -1
CCN1CCN(CCCNc2ncnc3nc[nH]c23)CC1 | -87* | 0 | -89 | 6 | 0
